Screening data: PubChem BioAssay, National Center for Advancing Translational Sciences (NCATS)
VDR inh – Inhibitors of the vitamin D receptor (VDR): qHTS | 400,000 compounds, 0.93% hits | AID 504847, 2011 | Potency, µM, most hits filed as inhibitors | VDR-SRC2-3 peptide fluorescence polarization, 2 h | Vitamin D3 receptor (Homo sapiens), P11473
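Signal is fluorescence polarization, reporting how far test compounds block the interaction of VDR with the SRC2-3 coregulator peptide after a 2 h room-temperature incubation.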
GoLoco inh red – qHTS Assay for Inhibitors of RGS12 GoLoco Motif Activity (Red Fluorophore); Potency, µM (doses to about 61.6 µM), usual class: inhibitors; AID 880, 2007; Guanine nucleotide-binding protein G(i) subunit alpha-1 (Homo sapiens), P63096; 230,000 compounds, 0.44% hits; Gai1:RGS12 GoLoco peptide FP, rhodamine, 10 min; active = well fitted inhibition curve with a large enough effect, not every such curve was filed as active; inactive = no such curve, though single readings can be large or run the other way; note: nearly all actives have a fitted effect of over 30% in size
Target sequence (P63096 whole entry, looked up): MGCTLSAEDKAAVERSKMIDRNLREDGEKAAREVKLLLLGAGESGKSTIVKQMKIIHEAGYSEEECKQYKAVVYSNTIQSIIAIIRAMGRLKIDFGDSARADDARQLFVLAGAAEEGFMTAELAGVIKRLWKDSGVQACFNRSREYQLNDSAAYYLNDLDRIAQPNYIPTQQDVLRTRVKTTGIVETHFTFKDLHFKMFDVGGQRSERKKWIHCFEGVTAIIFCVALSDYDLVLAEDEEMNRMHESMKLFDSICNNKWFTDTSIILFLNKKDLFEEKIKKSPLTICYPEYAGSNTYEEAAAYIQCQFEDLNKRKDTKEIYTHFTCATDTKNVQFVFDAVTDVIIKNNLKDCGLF
KDM4E inh – qHTS Assay for Inhibitors of Human Jumonji Domain Containing 2E (JMJD2E); 230,000 compounds, 1.6% hits; JMJD2E catalytic domain, FDH-coupled NADH fluorescence (FDH is formaldehyde dehydrogenase); Potency, µM (doses to about 57.1 µM), most hits filed as inhibitors; Lysine-specific demethylase 4E (Homo sapiens), B2RXH2; active = well fitted inhibition curve with a large enough effect, not every such curve was filed as active; inconclusive = small, poorly fitted or top-dose-only effect, or another doubt; inactive = no such curve, though single readings can be large or run the other way; note: nearly all actives have a fitted effect of over 50% in size
Target sequence (B2RXH2 1-337 limits assumed): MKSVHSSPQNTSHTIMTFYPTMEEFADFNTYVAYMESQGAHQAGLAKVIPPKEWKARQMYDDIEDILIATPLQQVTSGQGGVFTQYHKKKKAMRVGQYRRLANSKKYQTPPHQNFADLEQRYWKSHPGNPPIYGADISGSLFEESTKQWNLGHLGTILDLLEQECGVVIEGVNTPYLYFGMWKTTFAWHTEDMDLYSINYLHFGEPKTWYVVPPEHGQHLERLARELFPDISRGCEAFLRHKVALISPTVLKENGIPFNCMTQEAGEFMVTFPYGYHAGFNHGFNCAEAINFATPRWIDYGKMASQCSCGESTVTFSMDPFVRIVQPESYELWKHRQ
HttQ103 aggreg – qHTS Multiplex Assay to Identify Dual Action Probes in a Cell Model of Huntington: Aggregate Formation (GFP); Potency, µM (doses to about 46.1 µM), hits mostly inhibitors; 220,000 compounds, 1.1% hits; AID 1688, 2009; PC12 HttQ103-GFP aggregates, Acumen cytometry, 40 h; note: nearly all actives have a fitted effect of over 60% in size
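Read-out: GFP aggregate count by laser scanning cytometer (488 nm excitation, 500-530 nm emission, 1–25 µm objects >6 SD above background). Cells: PC12, inducible HTTex1-Q103-GFP, 100 nM tebufenozide; compounds titrated.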
Coupling enz – qHTS Assay for Inhibitors of Fructose-1,6-bisphosphate Aldolase from Giardia Lamblia: Coupling assay counterscreen; coupling enzyme system counterscreen, AmpLite Red fluorescence; activity change, negative = inhibition, % at 58.2 µM, hits read low; 290,000 compounds, 0.67% hits; in the data active = activity change below about -30%
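Fluorescence at 525 nm excitation and 598 nm emission measured inhibition of the coupled detection system without aldolase. Compounds (at 57.5 uM final) were preincubated 10 min at room temperature with coupling enzyme reagent before a 20 min substrate/AmpLite Red step.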
HTT cytoprotect – qHTS Multiplex Assay to Identify Dual Action Probes in a Cell Model of Huntington: Cytoprotection (ATP). 230,000 compounds, 0.14% hits. PC12 HTT-Q103 induced, cytoprotection, ATP luminescence, 40 h. Potency, µM (highest dose often 56.4 µM), hits mostly activators; note: nearly all actives have a fitted effect of over 45% in size
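Huntington model: PC12 line, ecdysone-inducible HTTQ103 exon1–GFP, tebufenozide 100 nM. Test articles in a dose series. Endpoint luminescence from cellular ATP.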
A number is an active result; ! = not active in a repeat; [ ] = dose if it differs, or a comment. Shown are actives, neighbours in structure and some others; about 2.3% of the full set was active somewhere. Unless noted, calls come from the whole dose curve; as a rule, active = well fitted curve in the direction sought with a large enough effect; inconclusive = small, poorly fitted or top-dose-only effect, or another doubt; inactive = no such curve, though single readings can be large; an effect the other way counts as inactive or inconclusive.

For CCCCCC#CCC#CCC#CCC#CCCCC(=O)O the results were GoLoco inh red inactive, KDM4E inh 15.8µM!, HttQ103 aggreg inactive, Coupling enz inactive and HTT cytoprotect inactive.
Screening CCCCC/C=C\CC(O)/C=C/c1cccc(CC(O)CCCCO)n1 (stereo unspecified) returned VDR inh 50.1µM!, GoLoco inh red inactive, KDM4E inh inactive, Coupling enz inactive and HTT cytoprotect inactive.
`COc1ccc(OC)c(S(=O)(=O)Nc2ccc(O)c3ccccc23)c1` gave VDR inh inactive, GoLoco inh red inactive, KDM4E inh inconclusive, HttQ103 aggreg 18µM, Coupling enz -58 and HTT cytoprotect inactive[10 µM].
Screening Cn1cc(S(=O)(=O)N2CCCCC2)cc1C(=O)NCc1ccc(Cl)cc1 returned VDR inh inactive.
For NC(=O)CNC(=O)C1CCN(S(=O)(=O)c2ccc(-n3cnnn3)cc2)CC1 the results were VDR inh inactive and Coupling enz inactive.
For COC(=O)c1c(NC(=O)/C=C/C(=O)O)sc(C)c1-c1ccc(C(C)C)cc1 the results were VDR inh 25µM, GoLoco inh red inactive, KDM4E inh inactive, HttQ103 aggreg inactive, Coupling enz inactive and HTT cytoprotect inactive[10 µM].
`CCOc1c(Cl)cc(CNc2ccc(N3CCCC3)cc2)cc1OC` gave VDR inh 14µM, GoLoco inh red inactive, KDM4E inh 8.9µM, HttQ103 aggreg inactive, Coupling enz inactive and HTT cytoprotect inactive[10 µM].
Screening O=C(c1cc(COc2cccc(C(F)(F)F)c2)on1)N1C[C@@H]2CCC[C@H]1C2 returned VDR inh inactive.
`CCOc1ccc(S(=O)(=O)Nc2cc3c(C(=O)OC)c(COC)oc3c3ccccc23)cc1` gave VDR inh inactive.
`O=C(Oc1ccc(Cl)c2cccnc12)c1cccc([N+](=O)[O-])c1` gave VDR inh inactive, GoLoco inh red inactive, KDM4E inh inconclusive, HttQ103 aggreg inactive, Coupling enz inactive and HTT cytoprotect inactive[10 µM].
For Cc1ccc(S(=O)(=O)/N=C2\C=C(Nc3cccc(C(=O)O)c3)C(=O)c3ccccc32)cc1 the results were VDR inh inactive and Coupling enz -46.6.
Screening NC1=CC(=O)c2cccc3cccc1c23 returned GoLoco inh red 32µM, KDM4E inh inconclusive, HttQ103 aggreg inconclusive, Coupling enz -34 and HTT cytoprotect inactive.
Screening O=C(O)c1cccc(S(=O)(=O)Nc2ccc3[nH]c(=O)[nH]c3c2)c1 returned VDR inh inactive, GoLoco inh red inactive, KDM4E inh inactive, HttQ103 aggreg inactive[9.22 µM], Coupling enz inactive and HTT cytoprotect inactive[10 µM].
`O=c1cc(-c2ccccc2)[nH]n1-c1ccccc1` gave VDR inh inactive.
For CCc1cc(=O)oc2cc(C)c(CN3CCCC3)c(O)c12 the results were VDR inh inactive, KDM4E inh 25.1µM, HttQ103 aggreg inactive, Coupling enz inactive and HTT cytoprotect inactive.
`CCCCc1c(O)c2ccccc2n(CCCC)c1=O` gave VDR inh inactive, GoLoco inh red inactive, KDM4E inh inconclusive, HttQ103 aggreg inactive and Coupling enz inactive.
Cc1ccc(C)c(N2CCN(C(=O)CCn3c(=O)[nH]c4ccccc4c3=O)CC2)c1 was read as VDR inh inactive.
`O=C(Nc1ccc2c(c1)OCO2)c1ccc(Br)c(S(=O)(=O)N2CCCC2)c1` gave VDR inh inactive, GoLoco inh red inactive, KDM4E inh inactive, HttQ103 aggreg 13µM, Coupling enz inactive and HTT cytoprotect inactive.
`O=c1[nH]c(=O)c2nc(Br)n(C3OC(CO)C(O)C3O)c2[nH]1` (stereo unspecified) gave VDR inh inactive, GoLoco inh red inactive, KDM4E inh inactive and Coupling enz inactive.
CCCCN1CC(C)(C)Oc2cccc(F)c2S1(=O)=O was read as VDR inh inactive.
`Cc1ccc2c(c1)CCCN2C(=O)c1ccco1` gave VDR inh inactive, GoLoco inh red inactive, KDM4E inh inactive, HttQ103 aggreg 2.5µM, Coupling enz inactive and HTT cytoprotect inactive.
CCCC1=[N+](CC)CCn2c(C)ccc21 was read as VDR inh inactive, GoLoco inh red 13µM, KDM4E inh inactive, HttQ103 aggreg 11µM, Coupling enz inactive and HTT cytoprotect inactive[10 µM].
COc1ccc(-c2cn3nc(N4CCCC(C(=O)Nc5cc(C)ccc5C)C4)sc3n2)cc1 (stereo unspecified) was read as VDR inh inactive.
Screening CCOC(=O)C(NC(=O)Nc1ccc(O)cc1)(c1ccccc1)C(F)(F)F (stereo unspecified) returned VDR inh inactive, GoLoco inh red inactive, KDM4E inh inactive, HttQ103 aggreg inactive, Coupling enz -39 and HTT cytoprotect inactive[10 µM].
For CC(C)(C)OC(=O)N1CCC(c2c(C(=O)N3CCN(C(=O)c4ccco4)CC3)cnn2-c2ccccc2Cl)CC1 the results were VDR inh inactive.
`COc1ccc2[nH]cc(CCn3ccc(=O)c(C)c3C)c2c1` gave VDR inh inactive, GoLoco inh red inactive, KDM4E inh inactive, HttQ103 aggreg inactive, Coupling enz inactive and HTT cytoprotect inactive.
For COC(=O)C1=C(C(=O)OC)C(c2ccc(OC)c(OC)c2)c2sc(=O)[nH]c2S1 (stereo unspecified) the results were VDR inh 79µM, GoLoco inh red inactive, KDM4E inh inconclusive, HttQ103 aggreg inactive, Coupling enz inactive and HTT cytoprotect inactive.
CCC1(c2ccccc2)C(=O)NCNC1=O was read as VDR inh inactive, GoLoco inh red inactive, KDM4E inh inactive, HttQ103 aggreg inactive, Coupling enz inactive and HTT cytoprotect 1.41µM!.
Screening CC(C(Sc1ccccc1N)c1ccccc1)[N+](=O)[O-] (stereo unspecified) returned VDR inh 18µM, GoLoco inh red inactive, KDM4E inh 11µM, HttQ103 aggreg inactive[9.22 µM], Coupling enz inactive and HTT cytoprotect inactive[10 µM].
